# Screening results from PubChem.
# In the library only some 9.2% were active in any assay of this set; here they are far more common.
# NPC1 promoter act: activates the NPC1 promoter; Huh7 NPC1 promoter luciferase reporter, 24 h; Potency, µM (titrated, usually from 9.22 µM), for inactives: at the highest dose activation, usual class: activators; 320,000 tested, 2.4% active; AID 485313; note: % of control where 0% means no effect; nearly all actives have a fitted effect of over 60% in size
#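 In 1536-well qHTS, Huh7 cells harboring an NPC1 promoter–luciferase construct received compound for 24 h; activation was quantified by luminescence following luciferase reagent addition.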
# Rab9 promoter act: activates the Rab9 promoter | Huh7 Rab9 promoter-luciferase reporter, luminescence, 24 h | Potency, µM (doses to about 9.22 µM), inactives show at the top dose activation, negative = inhibition, hits mostly activators | 320,000 tested, 2.8% active; note: % of control where 0% means no effect; nearly all actives have a fitted effect of over 60% in size
#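 Huh7 cells stably carrying Rab9 promoter–luciferase reporter, plated 1500 cells/well, compound added after 2 h and incubated 24 h at 37 °C; luciferase luminescence then read after 10 min with detection reagent.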
# ELG1 DNA repair: ELG1-dependent DNA repair inhibition | AID 504467 | 330,000 tested, 2.3% active | Potency, µM (top dose mostly 46.1 µM), for inactives: at the highest dose activity change, negative = inhibition, actives largely listed as inhibitors | HEK293T ELG1-luciferase reporter, luminescence, 16 h; DNA damage induced by 5-fluorouridine; note: % is set by controls: 0 for no effect and ±100 for the full control effect; nearly all actives have a fitted effect of over 55% in size
#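 In this reporter screen, reduction of luminescence relative to DMSO vehicle indicated activity. Compounds and 5-fluorouridine were added together to 2,000 cells per well, incubated for 16 hr at 37 °C, then developed with ONE-Glo.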
# FLuc modulator: counter-screen for miR-21 project: firefly luciferase inhibitors or activators; purified FLuc, Km substrates, luminescence inhibition; Potency, µM (series often up to 57.5 µM), for inactives: at the highest dose activity change, negative = inhibition, most hits filed as inhibitors; 360,000 tested, 6.9% active; AID 588342;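 note: plate controls were vehicle for no effect and reference inhibitor for full effect; nearly all actives have a fitted effect of over 55% in size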
# Target sequence (P08659 whole entry, looked up): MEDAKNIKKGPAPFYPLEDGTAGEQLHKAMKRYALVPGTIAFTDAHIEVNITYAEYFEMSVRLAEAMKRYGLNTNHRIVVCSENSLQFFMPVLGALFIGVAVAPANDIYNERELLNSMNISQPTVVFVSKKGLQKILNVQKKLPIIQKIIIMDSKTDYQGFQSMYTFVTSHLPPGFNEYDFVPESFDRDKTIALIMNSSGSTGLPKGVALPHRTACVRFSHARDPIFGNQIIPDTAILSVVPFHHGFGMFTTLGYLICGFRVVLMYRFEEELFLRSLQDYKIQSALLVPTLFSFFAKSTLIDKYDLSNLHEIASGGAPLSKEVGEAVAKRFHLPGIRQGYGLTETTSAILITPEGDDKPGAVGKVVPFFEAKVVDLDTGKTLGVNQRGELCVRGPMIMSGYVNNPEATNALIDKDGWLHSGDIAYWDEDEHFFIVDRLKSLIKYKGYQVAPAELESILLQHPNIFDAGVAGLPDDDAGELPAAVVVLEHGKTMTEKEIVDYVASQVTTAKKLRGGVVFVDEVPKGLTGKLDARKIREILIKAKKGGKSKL
#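 Purified P. pyralis luciferase, 10 nM final, with Km-level 10 uM D-luciferin and 10 uM ATP in 50 mM Tris acetate pH 7.5, 10 mM Mg acetate, 0.01% Tween-20, 0.05% BSA; 6-point qHTS titration about 60 µM downward; luminescence read.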
# SMN2 splice enh: enhancers of SMN2 splice variant expression. HEK293 SMN2-luciferase splicing reporter, luminescence, 30-36 h. Potency, µM (titrated, usually from 46.1 µM), inactives show at the top dose activity change, positive = activation, actives largely listed as activators. 210,000 tested, 2.8% active; note: % of control where 0% means no effect; nearly all actives have a fitted effect of over 55% in size
#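 HEK293 cells carry an SMN2 minigene-luciferase reporter in which exon 7 inclusion puts luciferase in frame. Cells were seeded at 2000 cells/well, attached for 10-12 hours, then exposed to compounds for 30-36 hours at 37C before ONE-Glo luminescence.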
# ELG1 genotox: induces genotoxicity in HEK293T cells with luciferase-tagged ELG1 | HEK293T ELG1-luciferase reporter, luminescence, 16 h | Potency, µM (series often up to 46 µM), for the others: at the top dose activity change, positive = activation, hits mostly activators | 330,000 tested, 1.3% active; note: % of control where 0% means no effect; nearly all actives have a fitted effect of over 60% in size
#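 Quantitative HTS format in 1536-well plates. HEK293T ELG1-luciferase reporter cells receive test compound and are incubated 16 hr at 37 °C, 5% CO2; ONE-Glo added, 30 min room temperature, then luminescence read.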
# * = called active by the depositor; ? = inconclusive; . = no result shown; [ ] = remark or other dose. Calls come from the whole dose curve; as a rule, active = well fitted curve in the direction sought with a large enough effect; inconclusive = small, poorly fitted or top-dose-only effect, or another doubt; inactive = no such curve, though single readings can be large; an effect the other way counts as inactive or inconclusive. Potency is the fitted concentration of half-maximal effect.
SMILES,NPC1 promoter act,Rab9 promoter act,ELG1 DNA repair,FLuc modulator,SMN2 splice enh,ELG1 genotox
S=C(NC1CCCCC1)N1CCOCCOCCN(C(=S)NC2CCCCC2)CCOCCOCC1,-11%,1%,18µM*,3%,.,-11%
Cc1ccc(S(=O)(=O)O/N=C2\CCCc3ccccc32)cc1,1%,18%,2%,-3%,12%,2%
C=CCNC(=O)/C(C#N)=C/c1ccc(SC)cc1,0%,3%,-18%,12µM*,0%,11%
CCOC(=O)/C=C(\C)N1N=C(c2ccccc2)CC1c1ccccc1 (stereo not given),8%,?,?,17µM*,?,-9%
CCc1ccccc1NC(=S)N(CCN1CCOCC1)Cc1ccccc1F,1%,18%,2%,-1%,-1%,-1%
CCc1ccc(-c2nc(SCC(=O)N3CCOCC3)n[nH]2)cc1,7%,22%,?,17µM*,.,9%
Cc1ccc(S(=O)(=O)OCCc2ccccc2)cc1,.,.,.,.,3%,.
Oc1ccc(-c2csc(Nc3ccccn3)n2)cc1,2µM*,3.2µM*,?,6.7µM*,.,7.3µM*
CCc1ccc(-n2nc3ccc(NC(=O)c4ccc(C#N)cc4F)cc3n2)cc1,.,.,.,6%,-3%,.
COc1ccc(NC(=O)C2CCC2)cc1S(=O)(=O)N1CCOCC1,-2%,-3%,15%,3%,.,-1%
O=C1CN(c2ccccc2)C(=S)N1C(=O)c1ccc(Br)cc1,2.2µM*,3.2µM*,?,12µM*,.,18µM*
CC(=O)Nc1ccc2nc3ccccc3nc2c1,2.8µM*,4µM*,?,19µM*,.,21µM*
COc1ccc(-c2[nH]c(-c3ccccc3)nc2SCC(=O)Nc2ccc3c(c2)OCO3)cc1,.,.,.,-17%,1%,.
CN(C)C(=O)c1ccc(N/C=C(\C=O)c2nc3ccccc3o2)cc1,-1%,-4%,4%,-11%,.,1%
CNCCCCc1cnc(C)c2[nH]c3ccccc3c12,.,.,.,.,-42%,.
COc1ccc(-c2nnc(-c3cc(OC)c(OC)c(OC)c3)o2)cc1OC,-4%,0%,23µM*,-3%,?,-10%
CC(C)c1ccc2oc(-c3cccc(NC(=O)c4ccc5c(c4)OCCO5)c3)nc2c1,.,.,.,2.1µM*,-3%,.
Oc1ccccc1/C=N/Nc1ccccc1,-3%,26%,?,7.6µM*,-4%,?
CCOc1cc(/C=C(\C#N)C(=O)Nc2ccccn2)ccc1O,-7%,1%,5%,17µM*,.,9%
Cc1cc(C)nc(N/N=C/c2ccccc2)n1,-1%,?,0%,-19%,20%,3%
C=CCN(c1ccccc1OC)S(=O)(=O)c1ccc(Cl)c(C(=O)Nc2ccc(N3CCOCC3)cc2)c1,-15%,1%,7.3µM*,-8%,-23%,1%
CS(=O)(=O)N1CCC2(CCCN(c3ccccn3)C2)CC1,.,.,.,.,-16%,.
Cc1ccc(/C=N/N=C/c2ccc(C)s2)s1,1.6µM*,2.2µM*,?,0.67µM*,7.1µM*,3.7µM*
CCOC(=O)c1c(C)nc2c(c1-c1ccccc1)C(=O)c1ccccc1-2,1%,-3%,?,-15%,-10%,-2%
CCC(C)NCC(=O)Nc1cc(S(=O)(=O)N(CC)c2ccccc2)ccc1Cl (stereo not given),-1%,-3%,-12%,3%,-32%,-8%
SMILES,NPC1 promoter act,Rab9 promoter act,ELG1 DNA repair,FLuc modulator,SMN2 splice enh,ELG1 genotox
O=C(Nc1nnc(-c2ccc(F)cc2)s1)Nc1ccccc1F,22%,27%,2%,-1%,.,3%
Cc1ccc(C)c(OCCn2cc(/C=C(\C#N)C(=O)NCC3CCCO3)c3ccccc32)c1 (stereo not given),-3%,-7%,16µM*,-9%,-17%,-8%
COc1ccc(OC)c(N(C)S(=O)(=O)c2ccc3c(c2)NC(=O)CC(=O)N3)c1,.,.,.,-2%,-18%,.
O=C(Nc1ccc(Br)cc1)Nc1cnccn1,19%,13%,?,?,.,8%
Cc1ccc(-c2onc(C)c2C)cc1S(=O)(=O)NC1CCC(C)CC1 (stereo not given),.,.,.,-3%,.,.
O=C(Cn1cnc2c(nc3n2CCCCC3)c1=O)Nc1ccc(F)cc1,.,.,.,-2%,.,.
Oc1ccc(NCc2ccc(OCc3ccccc3Cl)cc2)cc1,.,.,.,27µM*,7%,.
COc1ccccc1CC(=O)NCC1CCCO1 (stereo not given),.,.,.,-1%,19%,.
O=C(c1ccco1)N1CCN(C(c2ccccc2)c2nnnn2Cc2cccs2)CC1 (stereo not given),1%,4%,15%,5%,-14%,0%
O=c1oc(CCCO)cc2ccc(Br)cc12,.,.,24%,.,.,1%
O=C(O)CCc1ccc(-c2cccs2)n1NC(=O)c1ccco1,0%,-3%,13%,-2%,?,1%
COc1ccc(-n2nc(C(=O)NCC(=O)N3CCCC(C)C3)c3ccccc3c2=O)cc1Cl (stereo not given),-2%,-1%,?,5.4µM*,.,-2%
Cc1cc(C(=O)CN2C(=O)NC3(CCCc4sccc43)C2=O)c(C)n1-c1ccccc1 (stereo not given),9%,12%,?,17µM*,10%,-1%
BrC(=C\c1ccccc1)/C=N/Nc1nc(N2CCOCC2)nc(N2CCOCC2)n1,-4%,-4%,16µM*,2%,-12%[1.84 µM],-3%
CC1(C)Cc2c(C#N)c(SCC(=O)c3ccccc3)nc(N3CCOCC3)c2CO1,2%,2%,1.3µM*,-18%,-1%,-8%
